PubChem BioAssay AID1159580 (chemical genetic matrix, 2015)
The campaign covered roughly 5,500 compounds. About 2,000 (36%) were called active. Not shown: some 18% with an inconclusive outcome. Rule as the data show it: active = normalized growth mostly below about 0.91 (no sharp cut-off); inconclusive = no clear call, values can overlap the other calls; inactive = mostly above about 0.92. The list shows a part of the results.

Assay: chemical genetic growth profiling, strain panel (AID 1159580);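 also: tested at 20 µM; growth read once vehicle control cultures reached saturation at 30 °C; 1 = growth at the plate median or of vehicle wells; lower values mean less growth of the strain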
Settings: S. cerevisiae deletion strains, growth OD
[1] = locus YHR030C, strain SLT2, active compounds read low
[2] = locus YGR078C, strain PAC10, active compounds read low
[3] = locus YNL153C, strain GIM3, active compounds read low
[4] = locus YPL055C, strain LGE1, active compounds read low
[5] = locus YPL241C, strain CIN2, active compounds read low

Measured: normalized growth

O=C[C@H](O)[C@@H](O)[C@H](O)CO
inactive: [1] 1.04 | locus YHR079C, strain IRE1, active compounds read low 1.06 | locus YJL095W, strain BCK1, active compounds read low 1.06 | locus YJR066W, strain TOR1, active compounds read low 0.998 | locus YLR113W, strain HOG1, active compounds read low 1.07 | locus YNL183C, strain NPR1, active compounds read low 1.03 | locus YOR231W, strain MKK1, active compounds read low 1.09 | locus YPL256C, strain CLN2, active compounds read low 1.02

Clc1ccc2ocnc2c1
inactive: locus YAL013W, strain DEP1, active compounds read low 1.01 | locus YBR229C, strain ROT2, active compounds read low 1.01 | locus YDL101C, strain DUN1, active compounds read low 1 | locus YDR150W, strain NUM1, active compounds read low 0.95 | locus YEL061C, strain CIN8, active compounds read low 1.01 | [2] 1 | locus YGR229C, strain SMI1, active compounds read low 1.01 | [1] 1.05 | locus YHR087W, strain rtc3, active compounds read low 0.996 | locus YJR043C, strain POL32, active compounds read low 0.931 | locus YJR075W, strain HOC1, active compounds read low 0.999 | locus YKL190W, strain CNB1, active compounds read low 1.02 | locus YLR039C, strain RIC1, active compounds read low 1.02 | locus YLR058C, strain SHM2 (second series), active compounds read low 1 | locus YLR085C, strain ARP6, active compounds read low 0.997 | locus YLR262C, strain YPT6, active compounds read low 1.08 | locus YML094W, strain GIM5, active compounds read low 0.999 | locus YMR219W, strain ESC1, active compounds read low 1.01 | locus YMR263W, strain SAP30, active compounds read low 1.01 | locus YNL128W, strain TEP1, active compounds read low 1.02 | [3] 0.996 | locus YNL298W, strain CLA4 (second series), active compounds read low 1.04 | locus YNL322C, strain KRE1, active compounds read low 1.01 | locus YNR030W, strain Alg12, active compounds read low 1 | locus YOL006C, strain TOP1, active compounds read low 1.09 | [4] 0.906 | [5] 1.01 | locus YPR135W, strain CTF4, active compounds read low 1.08

CC(C)NCC(O)COc1ccc(CCOCC2CC2)cc1 (stereo not drawn)
inactive: locus YAL040C, strain CLN3, active compounds read low 1.05 | locus YCL061C, strain MRC1 (second series), active compounds read low 1 | locus YER002W, strain NOP16, active compounds read low 1.03 | [2] 0.994 | locus YMR307W, strain GAS1, active compounds read low 0.998 | [3] 1.01 | locus YNL175C, strain NOP13, active compounds read low 1.02 | locus YNL197C, strain WHI3, active compounds read low 1.03 | locus YNL224C, strain SQS1, active compounds read low 1.01 | locus YOR083W, strain WHI5 (second series), active compounds read low 1.05 | [4] 0.998 | [5] 1
